Compound activity as filed in PubChem.
TRHR ag: TRH receptor (human) agonism. P34981. TRHR cells, calcium flux fluo-8, FDSS agonist mode. activation, % at 2 µM. actives 0.18% (n = 360,000); note: 0% is about no effect
Target sequence (P34981 whole entry, looked up): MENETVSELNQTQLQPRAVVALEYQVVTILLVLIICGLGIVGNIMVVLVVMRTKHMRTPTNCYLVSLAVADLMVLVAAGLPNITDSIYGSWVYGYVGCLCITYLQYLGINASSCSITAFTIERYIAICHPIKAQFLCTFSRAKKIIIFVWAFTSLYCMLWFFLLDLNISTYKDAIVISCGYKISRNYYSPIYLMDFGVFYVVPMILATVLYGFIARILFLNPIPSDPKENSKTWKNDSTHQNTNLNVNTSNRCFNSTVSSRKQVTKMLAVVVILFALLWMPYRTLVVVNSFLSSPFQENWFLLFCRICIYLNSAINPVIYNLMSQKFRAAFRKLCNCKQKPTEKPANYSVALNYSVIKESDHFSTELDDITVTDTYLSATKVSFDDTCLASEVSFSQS
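In this calcium-flux screen, cells bearing human TRHR are dye-loaded with fluo-8, baselined for 10 cycles, then exposed to library compounds; positive kinetic calcium responses during the agonist phase mark hits, with TRH as control.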
D1 agonist: agonists of human D1 dopamine receptor; AID 504660; actives 1% (n = 360,000); activation, % at 2 µM; HEK293 T-REx D1 cells, calcium flux, agonist mode; P21728; note: 0% is about no effect
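Agonism was scored from calcium flux recorded over 180 s (1 read/s) after pintool compound addition, following a 10-cycle baseline. Cells were inducible force-coupled HEK293 TREx D1, plated overnight at 30 C and loaded with no-wash calcium dye.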
D1 antag: blocks dopamine activation of the human D1 receptor | P21728 | HEK293 TREx D1 cells, calcium flux, dopamine EC80; hits give low values | activity change, negative = inhibition, % at 10 µM | actives 3.2% (n = 360,000) | AID 504652; in the data active = activity change below about -30%; note: % is set by controls: 0 for no effect and ±100 for the full control effect
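Tetracycline-induced HEK293 Trex D1 cells, force-coupled to calcium, dye-loaded; compounds added and read 180 s, then EC80 dopamine added and calcium flux tracked kinetically another 180 s.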
TRHR enhancer: allosteric enhancers of human TRH receptor; actives 0.66% (n = 360,000); P34981; TRHR cells, fluo-8 calcium fluorescence, EC20 TRH enhancement; enhancement, % at 2 µM; AID 493056; in the data active = enhancement above about 30%; note: 0% is about no effect
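Enhancer read-out: after compound pinning and an initial kinetic agonist-mode read, an EC20 of TRH (10 nM final) was injected and fluo-8 calcium signal (Ex 480/Em 530) followed at 1 s/cycle for 100 cycles in TRHR-expressing cells.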
D1 potentiator: human D1 dopamine receptor positive modulation; P21728; HEK293 TREx D1 cells, calcium flux, dopamine EC20 potentiation; potentiation, % at 10 µM; actives 0.036% (n = 360,000); in the data active = potentiation above about 30%; note: 0% is about no effect
An asterisk follows results filed as active; . = no result given; ! = a repeat was not active. Shown are actives, neighbours in structure and some others; about 4.6% of the full set was active somewhere. Cut-off read from the data, not from the text of the source, unless noted: active = activation above about 30%; inactive = the rest.

SMILES	TRHR ag	D1 agonist	D1 antag	TRHR enhancer	D1 potentiator
COc1ccc(-c2noc(COc3ccc(C)cc3C)n2)cc1OC	1	14	3	-7	0
CC(NC(=O)c1ccco1)C(=O)OCC(=O)N1CCCCCC1 (stereo not given)	0	0	-2	-4	-2
CCOc1ccc(C(=O)OCc2cc(=O)n3cc(C)sc3n2)cc1	0	3	-4	2	-3
CN(C)CCNC(=O)c1ccc2c(c1)NC(=O)c1ccccc1S2	-1	7	14	9	0
CCCCCc1ccc(OCCCC[n+]2cccc(C)c2)c(CCCCC)c1	0	4	15	-1	-4
O=C(NC(CC(=O)N1CCCC(C(F)(F)F)C1)c1ccccc1)c1ccccc1Cl (stereo not given)	2	1	-3	33*	-6
Cc1ccc(NC(=O)CCCc2nnc3n(C)c(=O)c4sccc4n23)cc1F	-1	3	-3	-6	0
Cc1ccc(S(=O)(=O)N2CCC(C(=O)Nc3ccc(C)c(Cl)c3)CC2)cc1	-1	14	-39*	6	-5
O=S(=O)(O)C1CCNCC1	0	3	-49*	0	-2
c1ccc(COc2ccccc2CNC23CC4CC(CC(C4)C2)C3)cc1	7	49*	5	-2	-4
C=CC(=O)NCC1OCCc2ccccc21 (stereo not given)	0	1	4	2	1
CCn1c(=O)cc(SCC(=O)NCCCN2CCN(c3ccccc3F)CC2)c2ccccc21	-1	30*	-81*	0	-14
CCCc1ccc(C(C)NC(=S)NC2CCCCC2)cc1 (stereo not given)	3	36*	-6	-5	0
O=C(Nc1ccccc1C(=O)Nc1nnc(C(F)(F)F)s1)c1ccccc1Cl	2	26	-30*	-9	-3
CC1=Nc2ccccc2/C1=C\c1nc(-c2ccccc2)oc1O	9	27	-8	29	-3
C/C(=C\C(=O)c1ccc(Br)cc1)NCc1ccc(C)cc1	0	1	2	40*	-8
COc1ccc(Cn2c(CCC(=O)Nc3ccc(OC)c(Cl)c3)nc3cccnc32)cc1	-2	4	5	4	-2
O=C(Cn1nc(-c2ccc(Cl)cc2)ccc1=O)N1CCN(c2ccccc2)CC1	1	0	5	32*	10
COc1cc(C(=O)N(CCc2ccccc2)C2=CC3CCC(C2)N3C)cc(OC)c1OC (stereo not given)	0	2	-18	-2	-2
Cc1csc2c(N3CCN(C(=O)Nc4ccccc4)CC3)ncnc12	0	10	-4	4	-14
O=C(O)CCc1nn2c3ccccc3nc2n(CCN2CCCCC2)c1=O	0	7	-31*	-3	-5
Cc1ccc(Cl)cc1NC(=O)c1nnn(Cc2ccccc2)c1N	2	20	27	31*	12
COC(=O)c1ccc(-c2noc(CN(C)Cc3ccncc3C)n2)cc1	1	17	-41*	-1	-4
COc1cccc(N(CC(=O)NC2CCCCC2)C(=O)c2snc(C(N)=O)c2N)c1	0	-1	-35*	27	-11
Cc1cccc(-n2c(O)c(/C=N/NC(=O)c3ccccc3Cl)c3ccccc3c2=O)n1	5	8	1	15	-3
SMILES	TRHR ag	D1 agonist	D1 antag	TRHR enhancer	D1 potentiator
COc1ccc(N=Nc2nc3ccc(Br)cc3n2C)cc1	0	343*	24	4	1
COc1ccccc1-c1nc2cc(NC(=O)c3ccccc3Cl)ccc2o1	-1	4	4	-4	1
O=C(NCCS(=O)(=O)N1CCN(c2ccccc2F)CC1)C1CC(=O)N(c2ccccc2)C1 (stereo not given)	0	115*!	4	5	-2
O=C(O)Cc1ccc(NC(=O)c2ccc3c(c2)C(=O)N(CC2CCCO2)C3=O)cc1 (stereo not given)	1	2	-39*	-3	-12
CCCCn1c(=N)n(CCCOc2ccc(F)cc2)c2ccccc21	-1	79*	-5	4	-7
COc1cccc(CNC(=O)Nc2cc(C(=O)NCc3cccc(F)c3)ccc2N2CCCC2)c1	-1	1	3	-4	2
O=C(Cn1cnc2c(cnn2-c2ccccc2)c1=O)N1CCOCC1	0	3	-9	7	4
CN1CCN(NC(=O)c2cn(-c3ccccc3)nc2-c2cccc(Br)c2)CC1	1	14	-33*	1	-10
COc1ccc(-n2c(CC3C(=O)N(C)c4ccc(C)cc43)nc3ccccc3c2=O)cc1 (stereo not given)	3	1	4	3	-1
Cc1ccc(NC(=O)COC(=O)C2CCC2)cc1S(=O)(=O)N1CCCCC1	0	4	-32*	-3	-8
O=C(O)c1cccc(-n2cnc3cccnc32)c1	1	4	-16	-3	4
CCOC(=O)c1cc2c(ccn2C)n1CC(=O)N(Cc1ccccc1)c1ccc(F)cc1	0	2	-37*	3	0
CCCCCNS(=O)(=O)c1cc2c3c(c1)CCC(=O)N3CCC2	0	15	-30*	9	-10
O=C(NCCC1=CCCCC1)c1ccc(Br)o1	0	0	6	-4	-7
Cc1ccc(NS(=O)(=O)c2cc(C(=O)N3CCCC3)ccc2C)cc1C	-1	1	2	-1	-4
Cc1ccc(OCCNCc2ccccc2)c(C)c1	1	18	-2	7	-5
CCOC(=O)Cn1cnc2c(cnn2-c2ccc(Cl)cc2)c1=O	0	15	-49*	13	-11
CCN1CCN(c2nc3c(C)cccn3c(=O)c2/C=C(\C#N)S(=O)(=O)c2ccccc2)CC1	1	2	-13	11	-5
Cn1cc(Br)c(C(=O)NNC(=O)c2ccccc2)n1	0	2	7	32*	-7
CCOC(=O)c1ccccc1NC(=O)c1c2c(nc3ccccc13)C(=O)N(C1CCCCC1)C2	0	2	14	-4	-4
COc1ccc(NC(=O)CN2CCCN(S(=O)(=O)c3ccc(Br)cc3)CC2)c(OC)c1	0	-1	-8	-2	-3
CC1=C(C(=O)OC(C)C)C(c2ccncc2)n2ncnc2N1 (stereo not given)	0	2	-12	9	-2
CC(C)C(=O)Nc1nnc(S(=O)(=O)N(C)Cc2ccc(F)cc2)s1	1	1	-7	2	-2
CCCc1cc(-c2[nH]ncc2-c2ccc3c(c2)OCCCO3)c(O)cc1OC	0	37*	-27	-6	-1
C=CCSC(=S)Nc1c(C)n(C)n(-c2ccccc2)c1=O	1	3	-1	5	2
O=C(NC1CCCc2ccccc21)c1ccc2c(c1)sc1nc(-c3ccccc3)cn12 (stereo not given)	0	11	-26	-3	-4
